Results from PubChem BioAssay.

Target: NADPH oxidase 5 (Homo sapiens) (UniProt Q96PH1)
Experiment: compounds shifting NOX5 Amplex Red fluorescence – cell-based, HEK293-NOX5, NOX inhibitor project, primary screen (AID 1161)
Conditions: HEK293-NOX5, ionomycin, 45 min, higher = more signal

NADPH oxidase 5 (Homo sapiens), sequence (Q96PH1 whole entry, looked up): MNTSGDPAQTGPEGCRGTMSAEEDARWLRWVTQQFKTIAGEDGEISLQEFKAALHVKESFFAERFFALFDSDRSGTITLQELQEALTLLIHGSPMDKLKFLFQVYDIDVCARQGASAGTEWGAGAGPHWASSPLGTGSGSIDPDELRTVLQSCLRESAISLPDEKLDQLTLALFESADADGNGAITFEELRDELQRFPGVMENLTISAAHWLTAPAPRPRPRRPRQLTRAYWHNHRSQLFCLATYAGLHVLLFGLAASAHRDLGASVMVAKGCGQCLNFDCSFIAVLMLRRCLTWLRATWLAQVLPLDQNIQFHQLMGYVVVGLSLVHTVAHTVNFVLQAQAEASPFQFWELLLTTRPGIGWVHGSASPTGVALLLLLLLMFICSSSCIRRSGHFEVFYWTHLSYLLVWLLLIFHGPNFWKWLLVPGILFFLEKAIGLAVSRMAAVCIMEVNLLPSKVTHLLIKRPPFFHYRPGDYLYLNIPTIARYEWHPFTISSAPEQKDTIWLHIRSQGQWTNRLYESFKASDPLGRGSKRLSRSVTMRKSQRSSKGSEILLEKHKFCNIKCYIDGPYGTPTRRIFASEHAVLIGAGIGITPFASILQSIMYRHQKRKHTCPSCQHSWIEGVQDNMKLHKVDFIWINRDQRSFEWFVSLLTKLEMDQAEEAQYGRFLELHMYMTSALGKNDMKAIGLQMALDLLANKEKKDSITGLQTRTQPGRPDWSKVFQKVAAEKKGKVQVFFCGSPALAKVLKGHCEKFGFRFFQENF

Structure (SMILES) | z-score
OCCCC1=CC(c2ccc(CN3CCCC3)cc2)N(Cc2sc3ccccc3c2Cl)CC1 (stereo unspecified) | -2.27
CC(C)C(CO)N1C(=O)[C@@H]2C3C(=O)OCCC/C=C\[C@H]3OC23C=CCN(C(C)(C)C)C(=O)[C@@H]13 (stereo partly specified) | 2.34
O=c1n(-c2ccccc2)c(=O)n2n1CC(COc1ccccc1)=C([C@H](O)CCc1ccccc1)[C@@H]2CO | -0.682
CC(C)C(=C=CC[C@H](O)c1cccc(OCCO)c1)C[C@H](O)c1cc(Cl)cc(Cl)c1O | -1.83
CC(C)(C)OC(=O)CC[C@]1(C(=O)NCC(O)CO)N=C(c2ccc(OCCCO)cc2)O[C@H]1c1ccccc1 (stereo partly specified) | 0.199
COC(=O)[C@@]1(Cc2ccccc2)[C@H]2c3cc(C(=O)N(C)C)n(CCc4ccc(O)c(OC)c4)c3C[C@H]2CN1C(=O)c1ccccc1 | -0.207
C=CCNC(=O)[C@@H]1[C@H]2C(=O)O[C@H](c3ccccc3)[C@H](c3ccccc3)N2[C@H](c2ccc(O)cc2)[C@@]12C(=O)N(C(=O)OCCOC)c1ccc(C#CC3(O)CCCCCC3)cc12 | 0.849
CCCC[C@@H]1C[C@H]1[C@@H](NC(=O)c1cccs1)c1ccc(C(F)(F)F)cc1 | -0.948
COCCOC(=O)N1C(=O)[C@@]2(c3cc(C#Cc4ccc(OC)cc4)ccc31)[C@H](c1ccccc1OCCO)N1[C@H](c3ccccc3)[C@H](c3ccccc3)OC(=O)[C@H]1[C@@H]2C(=O)N1CCCCCCC1 | 1.19
Cc1ccccc1C(O)C1C=CC2C(=O)N(C)C(=O)C2N1N(c1ccccc1)c1ccccc1 (stereo unspecified) | -0.125
Cc1ccc(S[C@]2(C(=O)NCC(F)(F)F)CC(=O)N(Cc3ccccc3C(F)(F)F)[C@@H]2c2ccc(CO)cc2I)cc1 | 1.94
